Active and inactive are the calls of the source. How the source made its calls: active means hit-call score of the fitted dose curve at least 0.9, where 1 is the maximum; inactive means score below 0.9.
Read-out: Transforming Growth Factor (TGFA), TGFA (gene 7039)
Experiment: LTEA_HepaRG_TGFA: Life Technologies and Expression Analysis (LTEA) Assay for Transforming Growth Factor (TGFA) using HepaRG (AID 2283532)
Conditions: mRNA level, 48 h; actives raise or lower the signal
Procedure: LTEA_HepaRG is a cell based, multiplexed-readout assay that uses HepaRG, a human liver cell line, with measurements taken at 48 hours after chemical dosing on a 96-well plate.LTEA_HepaRG_TGFA is one of 102 assay component(s) measured in the LTEA HepaRG cell culture assay. It is a marker of Cell proliferation, survival, death.Data from the assay component LTEA_HepaRG_TGFA was analyzed into 1 endpoint. This assay endpoint, LTEA_HepaRG_TGFA, was analyzed with bidirectional fitting relative to DMSO as the negative control and baseline of activity. Using a type of inducible reporter, measures of mRNA induction for gain or loss-of-signal activity can be used to understand regulation of transcription factor activity. To generalize the intended target to other relatable targets, this assay endpoint is annotated to the growth factor intended target family, where the subfamily is EGF-like domain.
A total of 1060 chemcials from the ToxCast library were tested in eight-point concentration-response experiments. Cell culture and cytotoxicity assays were conducted at Thermo Fisher Scientific's Custom Services facility (Madison, WI). A single lot of human HepaRG cells (Thermo Fisher Scientific, Frederick, MD) was used for the cell culture experiments. 96-well format collagen type I coated plates of human HepaRG cells were prepared using established methods. Briefly, cryopreserved HepaRG cells were thawed, plated at a density of approximately 100,000 cells/well in HepaRG Thaw, Plate, and General Purpose media (HPRG770, Thermo Fisher Scientific), and incubated for 48 hours. 0.5% DMSO was selected as vehicle control to balance the requisite need of DMSO in HepaRG cultures to maintain differentiation (for example, baseline metabolism, proportions of hepatocytes vs. cholangiocytes), while enabling further hepatic receptor pathway activation (for example, PXR and CAR) in response to chemical exposure. 48 hours after plating, the culture medium was replaced with HepaRG Serum-Free Incudtion Media. Cells were exposed to each test chemical in duplicate and maintained in CO2 incubators for another 48 hours. Chemical plates were thawed to room temperature and 200x concentrations of treatment groups were prepared. 8-point conentration-reponse curves were made with the highest exposure at 100 uM, followed by half-log dilutions, all in 0.5% DMSO. Each test plate contained variouse controls, induction positive controls (1mM phenobarbital), cytotoxicity positive controls ([…] aflatoxin B1), vehicle controls (0.5% DMSO), and total lysis controls (0.5% DMSO). Cell morphology images were taken using an Essen IncuCyte FLR automated microscope, with six 96-well plates imaged in about 24 minutes. Images were captured and exported and JPEG files. Spent culture media was transfered to black-well plates for the LDH assay, and remaining media was sorted at -80 C for later use. Cells were treated with RLT buffer and frozen until shipped for gene expression analysis. Total RNA was isolated from the cell suspension in 75 uL of Buffer RLT (Qiagen, Germantown, MD 20874) by Quintiles/Expression Analysis (Durham, NC) using a custom isolation procedure. Total RNA from each plate well was transferred to a preamplification plate. Fluidigm's 96.96 Dynamic ArrayTM (Fluidigm, Amsterdam, the Netherlands) technology was used for gene expression analyses by quantitative reverse transcription polymerase chain reaction (qRT-PCR, performed by Quintiles/Expression Analysis, Durham, NC)89. Standard TaqManTM Assays (Applied Biosystems/ThermoFisher Scientific, Foster City, CA) were used to assess the expression of 93 genes selected based on their selectivity and sensitivity to important hepatic receptors known to be modulated by environmental chemicals; importance in human hepatocyte functionality; and hepatotoxicity. […]

outcome, inactive:
CNS(=O)(=O)c1cc(C(=O)N2CCC(CCN3C4CCC3CC(n3c(C)nc5ccccc53)C4)(c3cccc(F)c3)CC2)c(Cl)cc1F (stereo not given)
Nc1nc2ncc(CNc3ccc(C(=O)N[C@@H](CCC(=O)O)C(=O)O)cc3)nc2c(=O)[nH]1
CCCN(C1CCN(C(=O)C2CCNCC2)CC1)[C@@H]1CCc2ccc(OC)cc2C1
CC[C@H]1CC[C@H](NCc2cc3c(cc2OC)[C@H]2C[C@H]2C(=O)N3C)[C@H](c2ccccc2)N1
CC/C(=C\C(=N/O)C(N)=O)C(C)[N+](=O)[O-] (stereo not given)
CC(C)CCO
Cc1ccc(C)c(O)c1
Cn1c(=O)cc(Oc2ccc(F)cc2F)c2cnc(NCC(C)(C)O)nc21
CCCCCCc1ccc(O)cc1O
C1=CCCC=CCCC=CCC1
Cn1c(=O)c2c(ncn2C)n(C)c1=O
CC(=O)OC[C@H]1O[C@@](COC(C)=O)(O[C@H]2O[C@H](COC(C)=O)[C@@H](OC(C)=O)[C@H](OC(C)=O)[C@H]2OC(C)=O)[C@@H](OC(C)=O)[C@@H]1OC(C)=O
CN(C)c1ccc(N=NS(=O)(=O)O)cc1
COc1ccc(/C=C/S(=O)(=O)NC(=O)c2ccc(C)cc2Cl)cc1
O=C1CCCCCN1
CN(C)c1ccc(Cc2ccc(N(C)C)cc2)cc1
CNCc1ccc(NC(=O)c2c[nH]c3c2C(=O)CCC3)cc1
CC[C@H](C)C(=O)O[C@H]1C[C@@H](C)C=C2C=C[C@H](C)[C@H](CC[C@@H]3C[C@@H](O)CC(=O)O3)[C@H]21
CCn1nc(Cc2ccccc2)cc1C1CCN(C[C@H]2C[C@H](N(C)[C@@H](C(=O)O)C(C)C)C[C@@H]2c2cccc(F)c2)CC1
CCNc1ccccc1
CC(C)=CCC/C(C)=C/CO
CC[C@H]1OC(=O)[C@H](C)[C@@H](O[C@H]2C[C@@](C)(OC)[C@@H](O)[C@H](C)O2)[C@H](C)[C@@H](O[C@@H]2O[C@H](C)C[C@H](N(C)C)[C@H]2O)[C@](C)(O)C[C@@H](C)C(=O)[C@H](C)[C@@H](O)[C@]1(C)O
O=c1n(CC2CO2)c(=O)n(CC2CO2)c(=O)n1CC1CO1 (stereo not given)
CCCCC(CC)COC(=O)c1ccc(C(=O)OCC(CC)CCCC)cc1 (stereo not given)
CC(C)CCCCCCCOC(=O)CCCCC(=O)OCCCCCCCC(C)C
CCOCCO
O=C(O)c1cccc(N(Cc2cccnc2)c2ccc(OC(F)F)c(OC(F)F)c2)c1
COCCOCCOCCOC
CC(C)=CCCC(C)=CC=O
C=CCCCCCCCCC(=O)O
CCCCCCCCCCCCCCCO
Cc1ccc(O)cc1
CCCCC(CC)COC(=O)CCCCCCCCC(=O)OCC(CC)CCCC (stereo not given)
CC(C)c1cccc(C(C)C)c1N1C(=O)c2ccc(O)cc2C1=O

AC50, active:
COc1ccc2sc(C(=O)Nc3nnn[nH]3)c(OC(C)C)c2c1 34 µM
CCc1cc(SCc2sc(-c3ccc(C(F)(F)F)cc3)nc2CN2CCN(c3ccc(OC)cc3)CC2)ccc1OCC(=O)O 6.99 µM
COc1cccc(-c2ccc(/C=C\CN3CCCCCC3)cc2Cl)c1 74.4 µM
O=P(OC(CCl)CCl)(OC(CCl)CCl)OC(CCl)CCl 83.3 µM
O=C(CCCCCCCCc1cccnc1)N1CCC(C=C(c2ccccc2)c2ccccc2)CC1 27 µM
O=C(OC[C@H]1O[C@@H](OC(=O)c2cc(O)c(O)c(OC(=O)c3cc(O)c(O)c(O)c3)c2)[C@H](OC(=O)c2cc(O)c(O)c(OC(=O)c3cc(O)c(O)c(O)c3)c2)[C@@H](OC(=O)c2cc(O)c(O)c(OC(=O)c3cc(O)c(O)c(O)c3)c2)[C@@H]1OC(=O)c1cc(O)c(O)c(OC(=O)c2cc(O)c(O)c(O)c2)c1)c1cc(O)c(O)c(OC(=O)c2cc(O)c(O)c(O)c2)c1 6.41 µM

Source: PubChem BioAssay (EPA / NIEHS)
